From PubChem BioAssay (NCATS)
Values joined by “and” are separate entries in the source; they are usually repeats but may differ in a detail not shown here. Equal values may be shown once. Results filed as inconclusive are left out. Active and inactive are the calls of the source. Unless noted, calls come from the whole dose curve; as a rule, active = well fitted curve in the direction sought with a large enough effect; inconclusive = small, poorly fitted or top-dose-only effect, or another doubt; inactive = no such curve, though single readings can be large; an effect the other way counts as inactive or inconclusive.

Assays:
[1] = Cellular Toxicity (caspase-3) Jurkat (AID 655); details: Jurkat caspase-3 activation, luminescence; caspase-3 activation: at 92.2 µM (top of the series), DMSO = 0%, tamoxifen = 100%;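 note: cells exposed to compound for 16 h at 37 °C before reading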
How it was run: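 5000 Jurkat cells/well; compound 16 hr, 37 °C; Caspase-Glo 3/7 added, 20 min RT; luminescence read. Norm: DMSO = 0%, tamoxifen 100 uM = 100%. AC50, Hill model.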

[2] = Cellular Toxicity (caspase-3) MRC-5 (AID 659);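 note: cells exposed to compound for 16 h at 37 °C; 0% = DMSO basal and 100% = 10 µM staurosporine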
How it was run: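 Luminescence from caspase-cleaved aminoluciferin substrate (Caspase-Glo 3/7, 1 hr RT) reports caspase 3/7 activity in MRC-5 lung fibroblasts after 16 hr compound exposure. Normalized to DMSO basal and 10 uM staurosporine as 100%; AC50 from Hill fits.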

[3] = MultiTox-Fluor Cytotoxicity Assay - LYMP1-003 - Live Cells (AID 962);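 note: 0% = DMSO only and full loss = 92 µM tetraoctylammonium bromide; cytotoxic hits lower the live-cell protease signal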
How it was run: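 LYMP1-003 lymphoblastoid cells, 2500/well in complete medium, treated 16 h at 37 C; live-cell protease cleavage of GF-AFC read by fluorescence (Ex/Em 405/510) after 60 min reagent; AC50 from Hill fits of concentration-response.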

[4] = Cell Viability - LYMP1-003 - Assay at 24 hr (AID 963);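 note: plate controls were DMSO only for no effect and tetraoctylammonium bromide positive control for full effect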
How it was run: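 Human lymphoblastoid LYMP1-003 cells, 2500/well, treated 24 h at 37 C in complete medium. Viability read as intracellular ATP by CellTiter-Glo luminescence after 30 min at room temperature; AC50 from Hill-equation fits of qHTS concentration-response.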

[5] = Cell Viability - LYMP1-003 - Assay at 40 hr (AID 964); note: % is set by controls: 0 for no effect and ±100 for the full control effect; nearly all actives have a fitted effect of over 60% in size
How it was run: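 LYMP1-003 human lymphoblastoid cells, 2500/well, preincubated 5 h at 37 C, then treated with compound for 40 h at 37 C. Intracellular ATP read by CellTiter-Glo luminescence after 30 min at room temperature; AC50 from Hill-equation fits.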

[6] = Cell Viability - LYMP2-004 (AID 966);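 note: plate controls were DMSO only for no effect and tetraoctylammonium bromide control for full effect; nearly all actives have a fitted effect of over 65% in size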
How it was run: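 Lymphoblastoid LYMP2-004 cells, 2500 per well, were preincubated for 5 hr and then treated with compound for 24 h at 37 C in complete medium. Viability was read as cellular ATP by CellTiter-Glo luminescence, and AC50 values were taken from Hill fits to concentration-response data.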

[7] = Cell Viability - LYMP2-011 (AID 969);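 note: 0% = DMSO only and full inhibition = 92 µM tetraoctylammonium bromide; nearly all actives have a fitted effect of over 60% in size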
How it was run: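 2500 cells/well in complete medium, compound-treated 24 h at 37 C. Viability read as intracellular ATP by CellTiter-Glo luminescence after 30 min at room temperature. AC50 from Hill fits of qHTS concentration-response data.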

[8] = Cell Viability - LYMP2-021 (AID 974);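 note: compound exposure lasts 24 hours at 37 °C; % is set by controls: 0 for no effect and ±100 for the full control effect; nearly all actives have a fitted effect of over 55% in size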
How it was run: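 Human lymphoblastoid LYMP2-021 cells, 2500/well in complete medium, treated 24 hours at 37 C. Intracellular ATP by CellTiter-Glo luminescence (30 min, RT); AC50 from Hill fits of concentration-response.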

[9] = Cell Viability - LYMP2-010 (AID 981); note: % is set by controls: 0 for no effect and ±100 for the full control effect; nearly all actives have a fitted effect of over 55% in size
How it was run: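 Human lymphoblastoid LYMP2-010 cells (2500/well) treated 24 h at 37 C in complete medium; viability read as intracellular ATP by CellTiter-Glo luminescence. AC50 from Hill fits of concentration-response data; tetraoctylammonium bromide positive control.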

[10] = Cell Viability - LYMP2-016 (AID 984); note: % is set by controls: 0 for no effect and ±100 for the full control effect; nearly all actives have a fitted effect of over 55% in size
How it was run: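 Cells were seeded at 2500 per well and rested 5 hr before a 24 hr compound exposure at 37 C. Viability was then gauged as cellular ATP by luciferase luminescence, with AC50 values fitted to the Hill equation.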

[11] = Cell Viability - LYMP2-018 (AID 985);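 note: plate controls were DMSO only for no effect and tetraoctylammonium bromide at 92 µM for full effect; nearly all actives have a fitted effect of over 50% in size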
How it was run: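 Human lymphoblastoid LYMP2-018 cells, 2500/well, settled 5 hr at 37 C then exposed to compound 24 hr at 37 C; intracellular ATP measured by CellTiter-Glo luminescence. AC50 from Hill-equation concentration-response fits.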

[12] = Cell Viability - LYMP2-024 (AID 988);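 note: plate controls were DMSO only for no effect and 92 µM tetraoctylammonium bromide for full effect; nearly all actives have a fitted effect of over 60% in size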
How it was run: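 Human lymphoblastoid LYMP2-024 cells (2500/well) rested 5 hr, then treated with compound for 24 hr at 37 C in complete medium. Viability was measured as intracellular ATP by CellTiter-Glo luminescence. AC50 values came from Hill-equation fits.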

[13] = target: Peroxisome proliferator-activated receptor delta (Homo sapiens) (UniProt Q03181); assay: qHTS assay for small molecule agonists of peroxisome proliferator-activated receptor delta signaling (AID 588534; calls by dose curve;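 note: 0% = DMSO basal wells and 100% = positive control agonist at 10 µM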)
Sequence of Peroxisome proliferator-activated receptor delta (Homo sapiens) (Q03181 whole entry, looked up): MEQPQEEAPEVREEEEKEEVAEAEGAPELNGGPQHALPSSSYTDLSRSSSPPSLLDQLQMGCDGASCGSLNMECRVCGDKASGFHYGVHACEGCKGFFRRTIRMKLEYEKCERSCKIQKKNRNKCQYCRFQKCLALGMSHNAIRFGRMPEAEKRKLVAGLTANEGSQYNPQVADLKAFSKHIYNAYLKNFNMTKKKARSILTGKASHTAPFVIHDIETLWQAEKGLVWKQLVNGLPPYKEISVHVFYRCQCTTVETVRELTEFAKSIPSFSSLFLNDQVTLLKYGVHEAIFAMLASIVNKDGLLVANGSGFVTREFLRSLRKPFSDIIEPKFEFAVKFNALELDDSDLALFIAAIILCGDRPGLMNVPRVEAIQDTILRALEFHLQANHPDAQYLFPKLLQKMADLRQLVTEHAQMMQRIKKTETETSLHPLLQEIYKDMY
How it was run: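 Cells carrying a PPAR-delta beta-lactamase reporter were treated with compounds for 18 h at 37 °C in agonist mode. CCF4 fluorescence was read after 2 h; EC50 and efficacy from Hill fits.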

[14] = qHTS assay for small molecule activators of the p53 signaling pathway (AID 651743; active = well fitted activation curve with a large enough effect in the signal ratio, not every such curve was filed as active; the % refers to the signal ratio; note: % of control where 0% means no effect); details: HCT-116 p53RE-bla, beta-lactamase FRET ratio, 16 h; activation: active compounds read high
How it was run: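 Cell-based beta-lactamase reporter (p53 response elements, HCT-116 background). After a 5-hour preincubation, cells received compound for 16 hours at 37 C; substrate development ran 2 hours at room temperature.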

[15] = qHTS assay for small molecule activators of the human pregnane X receptor (PXR) signaling pathway (AID 720659; call rule not given here; note: 0% is about no effect)
[16] = Cell Viability - N2a (AID 540); details: N2a mouse neuroblastoma cell viability; activity change, negative = cytotoxicity: at 92.2 µM (top of the series);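 note: plate controls were DMSO alone for no effect and tamoxifen control for full effect; nearly all actives have a fitted effect of over 45% in size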
How it was run: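 Mouse neuroblastoma N2a cells, 1500/well, exposed to compounds 40 h at 37 °C in complete medium. Viability measured as cellular ATP by CellTiter-Glo luminescence; AC50 from Hill fits of concentration-response.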

[17] = Cellular Toxicity (caspase-3) BJ (AID 658);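 note: 0% = DMSO basal and 100% = 10 µM staurosporine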
How it was run: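 Luminescent aminoluciferin-substrate cleavage reports caspase 3/7 activity in normal human BJ fibroblasts after 16 hr compound exposure at 37 °C. Normalized to DMSO (basal) and 10 uM staurosporine (100%); AC50 from Hill fit of concentration-response.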

[18] = MultiTox-Fluor Cytotoxicity Assay - LYMP1-001 - Dead Cells (AID 946)
How it was run: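 Cytotoxicity as increased dead-cell protease fluorescence (bis-AAF-R110, 485/520 nm), read 60 min after MultiTox-Fluor reagent. Human lymphoblastoid line exposed 16 h; Hill-fitted AC50, with DMSO as 0% and 15 uM tetraoctylammonium bromide as 100%.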

[19] = Cell Viability - LYMP2-014 (AID 983);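 note: plate controls were DMSO only for no effect and 92 µM tetraoctylammonium bromide for full effect; nearly all actives have a fitted effect of over 50% in size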
How it was run: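 LYMP2-014 human lymphoblastoid cells, 2500/well, treated 24 h at 37 C in complete medium; viability by CellTiter-Glo ATP luminescence after 30 min at room temperature. AC50 from Hill fits of qHTS concentration-response; tetraoctylammonium bromide positive control.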

[20] = qHTS assay for small molecule agonists of the antioxidant response element (ARE) signaling pathway measured by Nrf2-dependant transcriptional activity (AID 720636; active = well fitted curve in the direction sought with a large enough effect in the repeat runs; an effect the other way counts as inactive or inconclusive; note: % of control where 0% means no effect)
How it was run: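 Quantitative HTS format in HepG2 cells stably expressing an ARE-luciferase reporter; 16 hr compound treatment at 37 C, luciferase signal detected with ONE-Glo.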

OCC(Cl)CCl (stereo unspecified)
inactive: caspase-3 activation [1] 2.02% | outcome [2] | outcome [3] | outcome [4] | Potency [5] | Potency [6] | Potency [7] | Potency [8] | Potency [9] | Potency [10] | Potency [11] | Potency [12] | outcome [13] | activation [14] -0.732% | outcome [15]

CC(C)OS(C)(=O)=O
inactive: Potency [16] | caspase-3 activation [1] 1.6% | outcome [17] | outcome [18] | outcome [3] | outcome [4] | Potency [6] | Potency [7] | Potency [8] | Potency [9] | Potency [19] | Potency [11] | Potency [12] | outcome [13] | activation [14] -0.853% | Potency [20] | outcome [15]

Cl/C=C\Cl
inactive: Potency [16] | caspase-3 activation [1] 0.747% | outcome [17] | outcome [18] | outcome [3] | outcome [4] | Potency [5] | Potency [6] | Potency [9] | Potency [10] | Potency [11] | Potency [12] | outcome [13] | activation [14] 1.35% | Potency [20] | outcome [15]

CCCN(CCC)c1c([N+](=O)[O-])cc(C(F)(F)F)cc1[N+](=O)[O-]
inactive: caspase-3 activation [1] 2.21% | outcome [17] | outcome [2] | outcome [18] | outcome [3] | outcome [4] | Potency [5] | Potency [7] | Potency [8] | Potency [19] | Potency [11] | Potency [12] | outcome [13] | Potency [20]

C=CCCC#N
inactive: Potency [16] | caspase-3 activation [1] -1.73% | outcome [2] | outcome [3] | outcome [4] | Potency [5] | Potency [6] | Potency [7] | Potency [8] | Potency [9] | Potency [19] | Potency [10] | Potency [11] | outcome [13] | activation [14] -2.14% | Potency [20] | outcome [15]

ClC(Cl)(Cl)C(Cl)(Cl)Cl
inactive: Potency [16] | outcome [3] | outcome [4] | Potency [5] | Potency [6] | Potency [7] | Potency [9] | Potency [19] | Potency [10] | Potency [11] | Potency [12] | activation [14] -2.98% | outcome [15]

Cc1ccc(N)c(C)c1
inactive: Potency [16] | caspase-3 activation [1] 1.21% | outcome [17] | outcome [2] | outcome [18] | outcome [3] | Potency [5] | Potency [7] | Potency [8] | Potency [9] | Potency [19] | Potency [10] | Potency [11] | Potency [12] | Potency [20] | outcome [15]

COc1cc(-c2ccc(N)c(OC)c2)ccc1N
inactive: Potency [16] | caspase-3 activation [1] -0.124% | outcome [17] | outcome [2] | outcome [18] | outcome [3] | outcome [4] | Potency [5] | Potency [6] | Potency [7] | Potency [8] | Potency [9] | Potency [19] | Potency [10] | Potency [11] | Potency [12] | outcome [13] | activation [14] 0.265% and -0.413% and 0.709% | Potency [20]

BrC(Br)Br
inactive: Potency [16] | caspase-3 activation [1] -0.161% | outcome [17] | outcome [2] | outcome [3] | outcome [4] | Potency [6] | Potency [7] | Potency [9] | Potency [19] | Potency [10] | Potency [11] | outcome [13] | outcome [15]
